Laboratory results: PubChem BioAssay AID493168 (National Center for Advancing Translational Sciences (NCATS), 2011)
Results filed as inconclusive are left out. Active and inactive are the calls of the source. Calls follow the shape of the dose curve; as a rule, active = well fitted inhibition curve with a large enough effect; inconclusive = small, poorly fitted or top-dose-only effect, or effect the other way; inactive = flat fitted curve, though single readings scatter.

target: Ubiquitin carboxyl-terminal hydrolase 2 (Homo sapiens) (UniProt O75604); test: Confirmation Assay for Inhibitors of Ubiquitin-specific Protease USP2a Using CHOP2 as the Reporter; details: USP2 core, Ub-CHOP2 coupled reporter fluorescence; series mostly up to 38.3 µM; activity change, negative = inhibition: at the top concentration; also: nearly all actives have a fitted effect of over 55% in size;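 as to activity change, negative = inhibition: plate controls were DMSO wells for no effect and full inhibition by NEM control for full effect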
Sequence (O75604 whole entry, looked up): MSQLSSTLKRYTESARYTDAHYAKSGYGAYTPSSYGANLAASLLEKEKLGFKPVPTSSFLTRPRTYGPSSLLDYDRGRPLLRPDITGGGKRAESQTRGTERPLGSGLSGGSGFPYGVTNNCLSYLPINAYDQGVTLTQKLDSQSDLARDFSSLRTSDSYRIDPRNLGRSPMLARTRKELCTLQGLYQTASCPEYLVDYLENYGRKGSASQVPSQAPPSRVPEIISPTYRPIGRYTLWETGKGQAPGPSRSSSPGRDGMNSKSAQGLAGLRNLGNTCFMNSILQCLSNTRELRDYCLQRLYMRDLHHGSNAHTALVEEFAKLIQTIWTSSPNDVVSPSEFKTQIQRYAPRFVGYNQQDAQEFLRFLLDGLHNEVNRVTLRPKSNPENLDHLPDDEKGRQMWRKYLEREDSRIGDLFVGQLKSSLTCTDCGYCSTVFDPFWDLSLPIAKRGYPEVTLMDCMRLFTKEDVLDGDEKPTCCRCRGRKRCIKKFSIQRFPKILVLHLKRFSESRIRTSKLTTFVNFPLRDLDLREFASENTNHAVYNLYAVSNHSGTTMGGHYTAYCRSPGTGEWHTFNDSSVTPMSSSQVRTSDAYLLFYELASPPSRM
Outline: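 Ub-CHOP2 cleavage coupled to reporter activation was read by fluorescence after 60 min at RT, with 25 nM final Ub-CHOP2 and substrate. Enzyme (10 nM final USP2 core) first sat 30 min with compound; data were normalized to NEM and fitted to concentration-response curves.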
Potency is read from the fitted curve at half-maximal effect.

Activity change, negative = inhibition, inactive:
CCOC(=O)COc1c(OC)cc(Cl)cc1C1Nc2ccccc2C(=O)N1c1ccccc1 (stereo not given) 2.24%
COc1ccc(CCN2CC(C#N)=C3c4cc(OC)c(OC)cc4CCN3C2)cc1OC -0.858%
CCOC(=O)C(C)Sc1nnc(Cn2c(=O)sc3ccccc32)n1-c1ccccc1 (stereo not given) -7.73%
COc1ccc(C2CC(=O)N3CN(c4ccccc4F)CSC3=C2C#N)cc1OC (stereo not given) -2.34%
CC(C)(C)C(=O)Nc1c2c(nc3c1CCC3)CCCC2 -3.96%
CN(C)c1ccc(NC(=O)CSCc2nc3c(nnn3Cc3ccc(F)cc3)c(=O)[nH]2)cc1 1.9%
COc1ccc(CCN2C(=O)/C(=C\c3ccco3)SC2=S)cc1OC -2.75%
COc1ccccc1NC(=O)CSc1nc(O)cc(=O)n1-c1ccccc1OC -2.53%
c1ccc(-c2nc3nc4ccccc4nc3n2Cc2ccco2)cc1 5.83%
O=C(CSc1nccc(=O)[nH]1)N1N=C2/C(=C/c3ccco3)CCCC2C1c1ccco1 (stereo not given) -19.1%
Clc1ccccc1-c1nnc2sc(-c3cccs3)nn12 -1.13%
COC(=O)c1c(N2C(=O)CCC2=O)sc2c1CCCC2 -2.43%
Cc1c(NC(=O)c2ccc(COc3ccc4ccccc4c3)o2)c(=O)n(-c2ccccc2)n1C -11.8%
CCC(C(=O)NCc1ccccc1OC)n1nc(C)n2c(cc3occc32)c1=O (stereo not given) -0.347%
CCCOc1ccc(N2C(=O)CC(NCCc3ccc(S(N)(=O)=O)cc3)C2=O)cc1 (stereo not given) 0.466%
CCCc1nc(SCC(N)=O)[nH]c(=O)c1CC 5.12%
Cc1ccc(NC(=O)c2cc3c(=O)oc4ccccc4c3s2)nc1 -0.826%
CCOc1ccc2[nH]c(=O)c(CN(Cc3nnnn3Cc3ccco3)C3CCCCC3)cc2c1 -11.1%
COc1cccc(N2C(=O)C3CCCN3C2c2ccc(N(C)C)cc2)c1 (stereo not given) -1.37%
C[C@H](CO)N1C[C@H](C)[C@@H](CN(C)S(=O)(=O)c2ccc(Cl)cc2)Oc2ccc(NS(=O)(=O)c3ccccc3)cc2CC1=O -2.54%
CCc1cc2cccc(C)c2nc1SCC(=O)N1CCN(C(=O)c2ccco2)CC1 1.25%
Cc1noc(/C=C/NCc2cccnc2)c1S(=O)(=O)N(C)CC(=O)N1CCc2ccccc21 0.283%
NS(=O)(=O)c1ccc(NC(=O)CN2CCCCC2)cc1 -1.04%
O=C(/C=C/c1ccc(Cl)c([N+](=O)[O-])c1)Nc1ccc(N2CCCC2)cc1 -14%
O=C(Nc1ccc(N2CCCC2)c(Cl)c1)c1ccc(Br)o1 4.08%
Cc1ccc(N2CCN(C(=O)CCc3nc4ccccc4[nH]3)CC2)c(C)c1 3.5%
Nc1ccc(C2=Nc3cccc4cccc(c34)N2)cc1 -0.428%
CN(C)CCOCCP(=O)(c1ccccc1)c1ccccc1 3.55%
Cc1ccc(NC(=O)Cn2nc(C)c3ccccc3c2=O)cc1F 0.67%

Potency, active:
COc1ccc2[nH]c(=O)c(CN(C3CCCCC3)C(c3nnnn3Cc3ccco3)C(C)C)cc2c1 (stereo not given) 10.4 µM
Clc1ccc2c(N/N=C/c3ccc(Br)cc3)ccnc2c1 13.1 µM
CC(=O)c1cccc(NC(=O)C(C)OC(=O)c2cc(=O)[nH]c3ccccc23)c1 (stereo not given) 6.56 µM
CC(C)c1ccc2c(c1)c(SC(C)(C)C)c(CC(C)(C)C(=O)O)n2Cc1ccc(Cl)cc1 6.56 µM
CCOc1ccc(C=NNc2ccc(S(=O)(=O)Nc3ccccc3C(=O)O)cc2[N+](=O)[O-])cc1 7.36 µM
COC(=O)C1CCN(C(=O)c2cc(-c3ccco3)nc3ccccc23)CC1 13.1 µM
C#CCOCCOCCOCCNc1nc(N2CCN(C(=O)CCCCCCCCCCNC(=O)Cn3cc(C[C@@H](C)O)nn3)CC2)nc(N2CCN(C(=O)CCCCCCCCCCNC(=O)[C@@H]([C@H](C)CC)n3cc(CCCCCN)nn3)CC2)n1 11.7 µM
O=C(O)CC(C(=O)O)N1C(=O)/C(=C/C=C/c2ccco2)SC1=S (stereo not given) 4.14 µM
O=C(O)C(Cc1ccccc1)N1C(=O)/C(=C/C=C/c2ccco2)SC1=S (stereo not given) 7.36 µM
CCc1cc(C(=O)N=Nc2c(O)[nH]c3ccc([N+](=O)[O-])cc23)c2ccccc2n1 14.7 µM
C#CCOCCOCCOCCNc1nc(N2CCN(C(=O)CCCCCCCCCCNC(=O)[C@@H](CCC(=O)O)n3cc(CCCCCN)nn3)CC2)nc(N2CCN(C(=O)CCCCCCCCCCNC(=O)[C@H]([C@@H](C)CC)n3cc(CCCCCN)nn3)CC2)n1 11.7 µM
